The source of these data is the supplement of paper PMC9262897, “Low-cost anti-mycobacterial drug discovery using engineered E. coli” (Nature Communications, 2022).

Counter-ions that a name gives are not always drawn. ± gives the standard deviation of the averaged measurements.

For one assay, the system named is E. coli TESEC Mtb DapB. Description: growth (OD600 after 10 h); higher = more growth (less inhibition). The note with it: arabinose induction (level): High; compound 0.1 mM; raw OD600 reference: median of DMSO wells […], cell-free background 0.041. The procedure:
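TESEC E. coli strains in which the native enzyme is deleted and replaced by arabinose-inducible Mtb Asd, DapB, CysH or TrpD, each grown in its selective medium. Strains were screened against the Prestwick library at 0.1 mM and 1% DMSO in 384-well format at low and high arabinose induction. Growth is read as OD600 after 10 h in triplicate.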
Take `CC(=O)CC(c1ccccc1)c1c(O)c2ccccc2oc1=O` (stereo not given) [Warfarin]: the growth is 0.2 ± 0.011.
For the compound `CN(C)CCCN1c2ccccc2Sc2ccc(Cl)cc21` [Chlorpromazine hydrochloride], the growth is 0.13 ± 0.012.
Turning to `N[C@@H]1CONC1=O` [D-cycloserine], the growth came to 0.2176 ± 0.0016.
Still for that read-out and setting: next, `CC1(C)S[C@@H]2[C@H](NC(=O)[C@H](N)c3ccc(O)cc3)C(=O)N2[C@H]1C(=O)O` [Amoxicillin]: 0.217 ± 0.029.
On the same count and under the same terms, next, `COc1cccc(N(C)C(=S)Oc2ccc3c(c2)CCCC3)n1` [Liranaftate]: 0.196 ± 0.013; `O=c1[nH]cc(F)c(=O)[nH]1` [5-fluorouracil]: 0.151 ± 0.011.
The compound `CCCCC(=O)O[C@H]1CC[C@H]2[C@@H]3CCc4cc(O)ccc4[C@H]3CC[C@]12C` [Estradiol Valerate] gave a growth of 0.193 ± 0.0052.
Still for that read-out and setting: the result for `CN1CCCCC1CCN1c2ccccc2Sc2ccc([S+](C)[O-])cc21` (stereo not given) [Mesoridazine besylate] reads 0.191 ± 0.007; that for `Cc1ccccc1N1C(=O)c2cc(S(N)(=O)=O)c(Cl)cc2NC1C` (stereo not given) [Metolazone], 0.199 ± 0.038.
With `O=C1CN2Cc3c(ccc(Cl)c3Cl)N=C2N1` [Anagrelide], the growth is 0.198 ± 0.011.
`CC[N+](C)(CC)CCC[n+]1c(-c2ccccc2)c2cc(N)ccc2c2ccc(N)cc21` [Propidium iodide] gave a growth of 0.137 ± 0.027.
In turn, `C[C@]12C=CC(=O)C=C1CC[C@@H]1[C@@H]2[C@@H](O)C[C@@]2(C)[C@H]1CC[C@]2(O)C(=O)CO` [Prednisolone] gave a growth of 0.179 ± 0.015.
Same read-out and setting: next, `O=C1Nc2ccc(Cl)cc2[C@@](C#CC2CC2)(C(F)(F)F)O1` [Efavirenz]: 0.0481 ± 0.00017.
Same read-out and setting: next, `CCOc1ccccc1OCC1CNCCO1` (stereo not given) [Viloxazine hydrochloride]: 0.172 ± 0.029; `CC(C)NC[C@H](O)COc1ccc(CC(N)=O)cc1` [(S)-(-)-Atenolol]: 0.193 ± 0.037.
The same measure, in the same setting: the result for `CC(=O)[C@H]1CC[C@H]2[C@@H]3CC=C4C[C@@H](O)CC[C@]4(C)[C@H]3CC[C@]12C` [Pregnenolone] reads 0.191 ± 0.0035; that for `CCCCNc1ccc(C(=O)OCCN(C)C)cc1`, 0.174 ± 0.019; that for `Nc1nc(N)c2nc(-c3ccccc3)c(N)nc2n1` [Triamterene], 0.165 ± 0.0077.
As for `Nc1ccc(C(=O)O)c(O)c1` [4-aminosalicylic acid], the growth came out at 0.199 ± 0.025.
As to `COC(=O)C1=C(C)NC(C)=C(C(=O)OC)C1c1ccccc1[N+](=O)[O-]` [Nifedipine], the growth is 0.155 ± 0.018.

Staying with this assay, now noted: arabinose induction (level): Low; compound 0.1 mM; raw OD600 reference: median of DMSO wells 0.227, cell-free background 0.041.
`CC(=O)CC(c1ccccc1)c1c(O)c2ccccc2oc1=O` (stereo not given) [Warfarin]: the growth stood at 0.231 ± 0.021.
Same read-out and setting: the result for `CN(C)CCCN1c2ccccc2Sc2ccc(Cl)cc21` [Chlorpromazine hydrochloride] reads 0.25 ± 0.08.
Still for that read-out and setting: next, `N[C@@H]1CONC1=O` [D-cycloserine]: 0.245 ± 0.044; `CC1(C)S[C@@H]2[C@H](NC(=O)[C@H](N)c3ccc(O)cc3)C(=O)N2[C@H]1C(=O)O` [Amoxicillin]: 0.259 ± 0.046; `COc1cccc(N(C)C(=S)Oc2ccc3c(c2)CCCC3)n1` [Liranaftate]: 0.224 ± 0.0065.
The compound `O=c1[nH]cc(F)c(=O)[nH]1` [5-fluorouracil] gave a growth of 0.142 ± 0.013.
On the same count and under the same terms, the result for `CCCCC(=O)O[C@H]1CC[C@H]2[C@@H]3CCc4cc(O)ccc4[C@H]3CC[C@]12C` [Estradiol Valerate] reads 0.207 ± 0.0061; that for `CN1CCCCC1CCN1c2ccccc2Sc2ccc([S+](C)[O-])cc21` (stereo not given) [Mesoridazine besylate], 0.202 ± 0.027; that for `Cc1ccccc1N1C(=O)c2cc(S(N)(=O)=O)c(Cl)cc2NC1C` (stereo not given) [Metolazone], 0.254 ± 0.087.
Still for that read-out and setting: the result for `O=C1CN2Cc3c(ccc(Cl)c3Cl)N=C2N1` [Anagrelide] reads 0.232 ± 0.024; that for `CC[N+](C)(CC)CCC[n+]1c(-c2ccccc2)c2cc(N)ccc2c2ccc(N)cc21` [Propidium iodide], 0.111 ± 0.021.
Turning to `C[C@]12C=CC(=O)C=C1CC[C@@H]1[C@@H]2[C@@H](O)C[C@@]2(C)[C@H]1CC[C@]2(O)C(=O)CO` [Prednisolone], the growth came out at 0.254 ± 0.041.
Regarding `O=C1Nc2ccc(Cl)cc2[C@@](C#CC2CC2)(C(F)(F)F)O1` [Efavirenz], the growth is 0.048 ± 0.00069.
Turning to `CCOc1ccccc1OCC1CNCCO1` (stereo not given) [Viloxazine hydrochloride], the growth came to 0.211 ± 0.019.
Same read-out and setting: the result for `CC(C)NC[C@H](O)COc1ccc(CC(N)=O)cc1` [(S)-(-)-Atenolol] reads 0.222 ± 0.03; that for `CC(=O)[C@H]1CC[C@H]2[C@@H]3CC=C4C[C@@H](O)CC[C@]4(C)[C@H]3CC[C@]12C` [Pregnenolone], 0.184 ± 0.009.
The same measure, in the same setting: the result for `CCCCNc1ccc(C(=O)OCCN(C)C)cc1` reads 0.186 ± 0.0082.
Still for that read-out and setting: the result for `Nc1nc(N)c2nc(-c3ccccc3)c(N)nc2n1` [Triamterene] reads 0.203 ± 0.046; that for `Nc1ccc(C(=O)O)c(O)c1` [4-aminosalicylic acid], 0.263 ± 0.017.
Regarding `COC(=O)C1=C(C)NC(C)=C(C(=O)OC)C1c1ccccc1[N+](=O)[O-]` [Nifedipine], the growth is 0.216 ± 0.069.
